Potency and outcome data for eight molecules are collected here from PubChem BioAssay (Tox21).

Assay [1] can be described thus: qHTS assay to identify aromatase inhibitors - cell viability counter screen (AID 743084).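 Note: cells stimulated with testosterone during compound exposure; nearly all actives have a fitted effect of over 55% in size.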 Note: potency is the fitted concentration of half-maximal effect.
For assay [2], the target named is Aryl hydrocarbon receptor (Homo sapiens) (UniProt P35869). The assay is described as follows: qHTS assay to identify small molecule that activate the aryl hydrocarbon receptor (AhR) signaling pathway (AID 743085).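 Note: HG2L7.5c1 human HepG2 liver cells with stably integrated DRE-driven firefly reporter; series mostly up to about 70 µM; nearly all actives have a fitted effect of over 15% in size.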 A digest of the protocol: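 Compounds were tested in HepG2 hepatocellular carcinoma cells harbouring a stably integrated luciferase gene under control of 20 DREs. Increased reporter signal after 24 h treatment at 37C was taken as AhR activation.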
Aryl hydrocarbon receptor (Homo sapiens), sequence (P35869 whole entry, looked up): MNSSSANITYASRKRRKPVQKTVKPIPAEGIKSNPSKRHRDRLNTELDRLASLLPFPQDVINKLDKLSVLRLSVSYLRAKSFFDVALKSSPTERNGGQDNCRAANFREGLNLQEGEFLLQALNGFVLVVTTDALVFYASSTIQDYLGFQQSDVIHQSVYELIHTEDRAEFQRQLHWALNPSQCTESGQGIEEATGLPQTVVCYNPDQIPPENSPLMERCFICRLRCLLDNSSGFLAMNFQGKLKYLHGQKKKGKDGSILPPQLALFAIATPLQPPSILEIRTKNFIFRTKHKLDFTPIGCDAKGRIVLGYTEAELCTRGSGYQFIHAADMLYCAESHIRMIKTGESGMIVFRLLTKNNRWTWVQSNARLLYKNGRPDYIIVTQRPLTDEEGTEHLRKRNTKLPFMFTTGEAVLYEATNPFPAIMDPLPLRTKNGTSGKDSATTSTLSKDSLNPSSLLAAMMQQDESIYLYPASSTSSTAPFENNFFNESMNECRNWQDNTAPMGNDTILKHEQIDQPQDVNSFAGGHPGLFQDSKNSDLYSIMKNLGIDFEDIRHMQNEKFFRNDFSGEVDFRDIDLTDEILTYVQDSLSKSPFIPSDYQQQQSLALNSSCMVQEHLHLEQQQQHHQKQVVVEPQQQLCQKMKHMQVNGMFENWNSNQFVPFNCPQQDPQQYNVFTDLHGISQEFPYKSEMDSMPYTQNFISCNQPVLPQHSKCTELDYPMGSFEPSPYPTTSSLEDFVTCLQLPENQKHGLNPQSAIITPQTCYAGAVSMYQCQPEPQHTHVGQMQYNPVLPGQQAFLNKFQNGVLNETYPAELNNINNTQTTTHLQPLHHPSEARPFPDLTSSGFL
On the technique in general: qHTS replaces the single test concentration by a dilution series.

Assay [3] can be described thus: qHTS assay to identify small molecule that activate the aryl hydrocarbon receptor (AhR) signaling pathway - cell viability counter screen (AID 743086). Note: series mostly up to about 70 µM; nearly all actives have a fitted effect of over 45% in size. A digest of the protocol: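 Cytotoxicity counter screen: CellTiter-Fluor signal (30 min, 37 C) in 4000 HepG2 cells/well carrying the DRE-luciferase reporter, following 24 h compound exposure at 37 C.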
The nature of assay [4]: qHTS assay for small molecule agonists of the antioxidant response element (ARE) signaling pathway (AID 743202; active = well fitted activation curve with a large enough effect in the signal ratio in the repeat runs, not every such curve was filed as active; the % refers to the signal ratio; note: potency is the fitted concentration of half-maximal effect). A digest of the protocol:
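After 16 hours of compound treatment at 37 C, HepG2 cells with a stably integrated ARE-driven beta-lactamase reporter were loaded 2 hours at room temperature with LiveBLAzer B/G FRET substrate and fluorescence intensity measured.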

Assay [5] can be described thus: qHTS assay for small molecule agonists of the antioxidant response element (ARE) signaling pathway - cell viability counter screen (AID 743203; calls by dose curve; note: nearly all actives have a fitted effect of over 55% in size). A digest of the protocol:
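Cytotoxicity was tested in parallel with the ARE reporter screen. ARE-bla HepG2 cells were exposed to compounds for 16 hrs, and viability was taken from CellTiter-Glo luminescence.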

The nature of assay [6]: qHTS assay for small molecule activators of the heat shock response signaling pathway - cell viability counter screen (AID 743209). Note: nearly all actives have a fitted effect of over 50% in size. A digest of the protocol: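 Cytotoxicity counter screen run in parallel with the HSE beta-lactamase reporter, using the same wells. HeLa HSE-bla cells received compound for 5 h at 37 C; ATP-based CellTiter-Glo luminescence was measured after 30 min at room temperature.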

Assay [7] can be described thus: qHTS assay to identify small molecule agonists of the peroxisome proliferator-activated receptor delta (PPARd) signaling pathway - cell viability counter screen (AID 743211). Note: nearly all actives have a fitted effect of over 55% in size. Note: potency is the fitted concentration of half-maximal effect. A digest of the protocol:
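Counter screen for cytotoxicity run in parallel with the PPARd reporter screen. Beta-lactamase reporter HEK293H cells exposed to compounds 17 h; ATP-based CellTiter-Glo luminescence quantified viability.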

Assay [8] deals with Peroxisome proliferator-activated receptor gamma (Homo sapiens) (UniProt P37231). The assay is described as follows: qHTS assay to identify small molecule agonists of the peroxisome proliferator-activated receptor gamma (PPARg) signaling pathway (AID 743094; active = well fitted activation curve with a large enough effect in the signal ratio in the repeat runs, not every such curve was filed as active; the % refers to the signal ratio). A digest of the protocol: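 Cells from the PPARg UAS-bla HEK293H line are plated and incubated 5 h at 37C. Compounds in DMSO are pinned in and left 17 h at 37C. LiveBLAzer B/G substrate is then added for 1 h at room temperature before fluorescence is measured.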
Peroxisome proliferator-activated receptor gamma (Homo sapiens), sequence (P37231 whole entry, looked up): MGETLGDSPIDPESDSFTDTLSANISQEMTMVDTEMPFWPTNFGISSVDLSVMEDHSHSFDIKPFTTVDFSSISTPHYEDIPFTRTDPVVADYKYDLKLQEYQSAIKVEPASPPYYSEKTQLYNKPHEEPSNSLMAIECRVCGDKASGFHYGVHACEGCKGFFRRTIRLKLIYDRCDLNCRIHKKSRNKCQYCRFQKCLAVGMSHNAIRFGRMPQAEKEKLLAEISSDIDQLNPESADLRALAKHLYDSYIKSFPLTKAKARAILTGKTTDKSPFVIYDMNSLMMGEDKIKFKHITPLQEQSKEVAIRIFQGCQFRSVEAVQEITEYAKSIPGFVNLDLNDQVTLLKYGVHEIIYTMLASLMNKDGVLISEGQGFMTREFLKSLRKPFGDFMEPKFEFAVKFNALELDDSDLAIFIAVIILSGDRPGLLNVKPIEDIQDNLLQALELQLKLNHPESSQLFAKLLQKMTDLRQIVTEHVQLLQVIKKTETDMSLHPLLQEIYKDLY

Assay [9] has the same target. The experiment in a line: qHTS assay to identify small molecule antagonists of the peroxisome proliferator-activated receptor gamma (PPARg) signaling pathway (AID 743191; calls by dose curve; note: series mostly up to about 63 µM; nearly all actives have a fitted effect of over 30% in size). A digest of the protocol:
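Beta-lactamase reporter under UAS control in HEK293H PPARg-bla cells; compound treatment 17 h at 37C. Read-out: fluorescence intensity after 1 h room-temperature incubation with LiveBLAzer B/G FRET substrate.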

The nature of assay [10]: qHTS assay to identify small molecule antagonists of the peroxisome proliferator-activated receptor gamma (PPARg) signaling pathway - cell viability counter screen (AID 743194). Note: nearly all actives have a fitted effect of over 55% in size. Particulars: Potency: co-treated with 50 nM rosiglitazone. A digest of the protocol: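 Viability was measured as CellTiter-Glo luminescence in GeneBLAzer PPARg UAS-bla HEK293H cells. These cells had been exposed 17 h at 37 C to compounds together with rosiglitazone at 50 nM final, with the beta-lactamase readout taken in the same wells.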

A short description of assay [11]: qHTS assay to identify small molecule antagonists of the peroxisome proliferator-activated receptor delta (PPARd) signaling pathway - cell viability counter screen (AID 743213). Note: nearly all actives have a fitted effect of over 50% in size. A digest of the protocol: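 CellTiter-Glo was added to PPARd-bla HEK293H wells following 17 h compound treatment in the presence of 300 nM L165041. Luminescence was recorded after 30 min at room temperature.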

Assay [12] addresses Peroxisome proliferator-activated receptor delta (Homo sapiens) (UniProt Q03181). The experiment in a line: qHTS assay to identify small molecule antagonists of the peroxisome proliferator-activated receptor delta (PPARd) signaling pathway (AID 743215; active = well fitted inhibition curve with a large enough effect in the signal ratio in the repeat runs, not every such curve was filed as active; the % refers to the signal ratio;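 note: cells stimulated with agonist L165041 at 300 nM final during compound exposure; series mostly up to about 62 µM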). A digest of the protocol:
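Cells: HEK293H with a UAS-driven beta-lactamase reporter responsive to PPARd. Compounds were co-added with L165041 (300 nM, final) and incubated 17 h at 37 C before a 2 h room-temperature FRET substrate step and fluorescence reading.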

The target in assay [13] is Bile acid receptor (Homo sapiens) (UniProt Q96RI1). The assay is described as follows: qHTS assay to identify small molecule antagonists of the farnesoid-X-receptor (FXR) signaling pathway (AID 743217; active = well fitted inhibition curve with a large enough effect in the signal ratio in the repeat runs, not every such curve was filed as active; the % refers to the signal ratio). A digest of the protocol:
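Cells carrying a UAS-driven beta-lactamase reporter (GeneBLAzer FXR-UAS-bla HEK 293T) were plated and rested 5 h at 37 °C. Compounds in DMSO were added alongside chenodeoxycholic acid agonist at 50 uM final and left 16 h at 37 °C before FRET substrate readout.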

A short description of assay [14]: qHTS assay to identify small molecule agonists of the farnesoid-X-receptor (FXR) signaling pathway - cell viability counter screen (AID 743218). Note: nearly all actives have a fitted effect of over 45% in size. A digest of the protocol: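 Cells were seeded, left 5 h at 37 C and 5% CO2, then dosed with compound in DMSO for 16 h. After the beta-lactamase FRET read, CellTiter-Glo was added and luminescence measured 30 min later.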

Assay [15] has as its target Bile acid receptor (Homo sapiens) (UniProt Q96RI1). The experiment in a line: qHTS assay to identify small molecule agonists of the farnesoid-X-receptor (FXR) signaling pathway (AID 743220; active = well fitted activation curve with a large enough effect in the signal ratio in the repeat runs, not every such curve was filed as active; the % refers to the signal ratio). A digest of the protocol: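 FXR-UAS-bla HEK 293T cells carrying a UAS-driven beta-lactamase reporter were plated for 5 h at 37C/5% CO2, then exposed to DMSO-dissolved Tox21 10K compounds for 16 h at 37C. A LiveBLAzer B/G FRET substrate was loaded for 2 h at room temperature before fluorescence reading.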

Assay [16] can be described thus: qHTS assay to identify small molecule antagonists of the farnesoid-X-receptor (FXR) signaling pathway - cell viability counter screen (AID 743221; active = well fitted cell-killing curve with a large enough effect in the repeat runs, not every such curve was filed as active; note: nearly all actives have a fitted effect of over 50% in size). A digest of the protocol: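 Multiplexed counter screen: viability of FXR-bla HEK 293T cells under agonist stimulation by chenodeoxycholic acid (50 uM, final) and test compound for 16 h at 37 C, measured by CellTiter-Glo luminescence in the reporter wells.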

Assay [17] has as its target Vitamin D3 receptor (Homo sapiens) (UniProt P11473). The assay is described as follows: qHTS assay to identify small molecule agonists of the vitamin D receptor (VDR) signaling pathway (AID 743222; calls by dose curve). A digest of the protocol:
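Cells carrying a VDR-driven beta-lactamase reporter are seeded at 2,000 per well and rested 4 h. Compounds in DMSO are added for 16 h at 37C, and FRET substrate fluorescence is measured after 2 h at room temperature.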

Assay [18] shares this target. The assay is described as follows: qHTS assay to identify small molecule antagonists of the vitamin D receptor (VDR) signaling pathway (AID 743223; active = well fitted inhibition curve with a large enough effect in the signal ratio in the repeat runs, not every such curve was filed as active; the % refers to the signal ratio). A digest of the protocol: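 Cells carrying a VDR-driven beta-lactamase reporter (VDR-bla) were co-treated with compound and 3 nM final 1alpha,25-dihydroxyvitamin D3 for 16 h at 37C; reporter activity was measured as FRET substrate fluorescence after 2 h at room temperature.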

Assay [19] is described as follows: qHTS assay for small molecule activators of the heat shock response signaling pathway (AID 743210; active = well fitted activation curve with a large enough effect in the signal ratio in the repeat runs, with a control signal flat, not every such curve was filed as active; the % refers to the signal ratio; note: series mostly up to about 63 µM). A digest of the protocol: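 Compound exposure lasted 5 h at 37 C in HeLa cells carrying a heat-shock-element-driven beta-lactamase reporter. Read-out: fluorescence intensity after 2.5 h room-temperature loading with LiveBLAzer B/G FRET substrate.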
In assay [20] the target is Peroxisome proliferator-activated receptor delta (Homo sapiens) (UniProt Q03181). The assay is described as follows: qHTS assay to identify small molecule agonists of the peroxisome proliferator-activated receptor delta (PPARd) signaling pathway (AID 743212; calls by dose curve). A digest of the protocol:
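Beta-lactamase reporter readout: a ratiometric FRET signal from the LiveBLAzer substrate after 2 h at room temperature. Compound exposure at 37 °C in PPARδ-bla HEK293H cells driven by an upstream activator sequence.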

Results filed as inconclusive are left out. Calls of active or inactive are those of the source. Unless noted, calls come from the whole dose curve; as a rule, active = well fitted curve in the direction sought with a large enough effect in the repeat runs; inconclusive = weak or mixed curves; inactive = no such curve, though single readings can be large; an effect the other way counts as inactive or inconclusive.

Peroxisome proliferator-activated receptor delta (Homo sapiens), sequence (Q03181 whole entry, looked up): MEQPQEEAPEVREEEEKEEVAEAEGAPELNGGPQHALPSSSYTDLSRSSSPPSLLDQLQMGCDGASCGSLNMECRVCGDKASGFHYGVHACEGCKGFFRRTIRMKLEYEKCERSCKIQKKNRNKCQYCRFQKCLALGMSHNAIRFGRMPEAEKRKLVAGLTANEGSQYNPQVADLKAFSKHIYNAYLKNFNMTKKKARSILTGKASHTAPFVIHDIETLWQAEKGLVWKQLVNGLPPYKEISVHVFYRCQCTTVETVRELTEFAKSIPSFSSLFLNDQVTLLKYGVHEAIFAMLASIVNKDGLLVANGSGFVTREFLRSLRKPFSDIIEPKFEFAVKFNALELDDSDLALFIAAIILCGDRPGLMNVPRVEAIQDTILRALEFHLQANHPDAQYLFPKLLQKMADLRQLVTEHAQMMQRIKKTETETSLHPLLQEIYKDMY
Vitamin D3 receptor (Homo sapiens), sequence (P11473 whole entry, looked up): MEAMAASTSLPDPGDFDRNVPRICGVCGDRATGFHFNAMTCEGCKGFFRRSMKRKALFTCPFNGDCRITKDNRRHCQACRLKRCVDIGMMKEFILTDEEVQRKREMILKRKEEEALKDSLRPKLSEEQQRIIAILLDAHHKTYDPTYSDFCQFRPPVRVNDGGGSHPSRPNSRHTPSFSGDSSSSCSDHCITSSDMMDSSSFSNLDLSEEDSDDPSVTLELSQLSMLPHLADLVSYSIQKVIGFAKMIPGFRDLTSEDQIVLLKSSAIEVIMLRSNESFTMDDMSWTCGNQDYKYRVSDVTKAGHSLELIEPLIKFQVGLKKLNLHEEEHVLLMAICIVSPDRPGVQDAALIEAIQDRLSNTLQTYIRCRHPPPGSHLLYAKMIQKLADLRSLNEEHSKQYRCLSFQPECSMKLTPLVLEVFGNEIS
Bile acid receptor (Homo sapiens), sequence (Q96RI1 whole entry, looked up): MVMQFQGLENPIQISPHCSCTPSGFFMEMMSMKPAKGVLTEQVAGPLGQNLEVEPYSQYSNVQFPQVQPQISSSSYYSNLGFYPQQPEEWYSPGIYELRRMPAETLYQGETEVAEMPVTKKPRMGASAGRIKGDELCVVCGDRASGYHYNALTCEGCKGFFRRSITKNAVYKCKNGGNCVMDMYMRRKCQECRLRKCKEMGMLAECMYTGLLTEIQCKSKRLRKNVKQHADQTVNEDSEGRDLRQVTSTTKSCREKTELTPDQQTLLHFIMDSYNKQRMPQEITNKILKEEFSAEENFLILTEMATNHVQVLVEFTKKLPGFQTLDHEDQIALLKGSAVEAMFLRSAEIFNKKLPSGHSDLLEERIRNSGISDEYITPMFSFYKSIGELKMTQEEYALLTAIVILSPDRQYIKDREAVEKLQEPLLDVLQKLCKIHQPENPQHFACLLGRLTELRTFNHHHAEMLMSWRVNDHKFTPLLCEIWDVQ

For `CC1=C(C(=O)Nc2ccccc2)S(=O)(=O)CCO1`, the figures for the Potency in assay [1], in [4] and in assay [7] were 30.6 µM (active), 1.93 µM (active) and 54.9 µM (active), respectively. Also, the Potency result in [2], in assay [5] and in [6] was “inactive” each time. Moreover, the molecule was called inactive in assay [3].
Consider `O=[N+]([O-])c1ccc2c3c(cccc13)CC2`, for which the Potency entry in [1], in [9], in assay [10], in assay [5], in [6] and in assay [7] was “inactive” throughout. The Potency entry in [13] and in [14] was “inactive” in each case. For the same molecule, the outcome in [3], in assay [8], in [11], in [12], in assay [15] and in [16] was inactive. For the same molecule, the outcome in assay [17] and in assay [18] was inactive.
With `COc1cc(OC)nc(NC(=O)NS(=O)(=O)c2ncccc2OCC(F)(F)F)n1`, the Potency result in [1], in assay [9], in [10], in [4], in [5] and in [6] was “inactive” each time. Also, the Potency result in assay [7], in assay [13] and in [14] was “inactive” in each case. Also, the call in [3], in assay [8], in assay [19], in assay [20], in assay [11] and in assay [12] was inactive. Moreover, the call in assay [16], in assay [17] and in [18] was inactive.
Take `BrCCCCCCBr`: the Potency result in [1], in assay [9], in [10], in assay [5], in [6] and in [7] was “inactive” in each case. In [14], the Potency result is “inactive”. Moreover, the molecule was called inactive in assay [3], in assay [8], in assay [19], in assay [20], in [11] and in assay [16]. Moreover, in assay [17], the molecule was classed as inactive.
Turning to `CC(CC(C#N)(c1ccccc1)c1ccccc1)N(C)C` (configuration not stated), the Potency result in assay [1], in [2], in assay [10], in assay [5], in assay [6] and in assay [13] was “inactive” in each case. The molecule was classed as inactive in assay [19], in assay [16], in [17] and in assay [18].
For the molecule `COP(N)(=S)Oc1ccccc1C(=O)OC(C)C` (configuration not stated), the Potency result in [1], in assay [9], in assay [10], in assay [4], in [5] and in assay [6] was “inactive” throughout. Also, the Potency entry in assay [7] and in assay [14] was “inactive” throughout. In addition, the outcome in [3], in assay [8], in assay [19], in assay [20], in [11] and in assay [16] was inactive. The outcome in assay [17] was inactive.
In the case of `N#CCCC#N`, the Potency result in assay [1], in assay [9], in assay [10], in [4], in assay [5] and in [6] was “inactive” throughout. Further, the Potency result in assay [7], in [13] and in assay [14] was “inactive” each time. Moreover, the result in assay [3], in assay [19], in [20], in assay [11], in [15] and in [16] was inactive. The molecule was classed as inactive in [17] and in assay [18].
On to `Cc1cc(C)c(C(=O)P(=O)(C(=O)c2c(C)cc(C)cc2C)c2ccccc2)c(C)c1`, for which the Potency entry in assay [1], in assay [9], in assay [10], in assay [5], in [6] and in assay [7] was “inactive” each time. The Potency entry in assay [13] is “inactive”. Also, the outcome in [3], in assay [19], in [20], in [11], in [12] and in [15] was inactive. Besides, the molecule was called inactive in assay [16] and in assay [18].
